# High-throughput results from PubChem BioAssay.
# An excerpt weighted towards active compounds, which were near 4.1% of everything screened.
# DAX1 inh-1: blocks DAX1 repression of SF-1 activated StAR promoter. AID 652010. hit rate 1.1% among 370,000. HEK293T StAR-luciferase reporter, SF-1/DAX-1 repression relief. inhibition, % at 6.8 µM;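 active means inhibition above the mean over all tested compounds plus 3 SD, cut at about 3.6% in these data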;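 further: 0% = DAX-1 cells with DMSO and 100% = cells lacking DAX-1 with DMSO; higher inhibition means more luminescence from relief of DAX-1 repression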
# ssDAF-12 act: activates DAF-12 receptor from parasite S. stercoralis; HEK293 ssDAF-12/GRIP1 lit1-tk-luc reporter, luminescence; % of 3 µM dafachronic acid response; activation, % at 6.8 µM; hit rate 1% among 370,000; AID 652126;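 active means activation above the mean over all tested compounds plus 3 SD, cut at about 0.9% in these data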;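 further: 0% = DMSO-only wells and 100% = 3 µM delta7-dafachronic acid wells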
# hgDAF12 agonist: hgDAF-12 agonism, primary luciferase screen. AID 687014. activation, % at 6.8 µM. hit rate 1.8% among 370,000. HEK293 GAL4-hgDAF12 UAS-luciferase reporter, agonist luminescence; normalized to butyrate control;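 active means activation above a cutoff set at the mean of all screened compounds plus 3 SD, cut at about 10% in these data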;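 further: 0% = DMSO wells and 100% = sodium butyrate wells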
# DAX1 inh-2: NR0B1 (DAX1) inhibition | P51843 | HEK293 Gal4-DAX1 luciferase reporter, luminescence | inhibition, % at 6.75 µM | hit rate 0.99% among 340,000 | AID 504766;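 active means inhibition above the mean over all tested compounds plus 3 SD, cut at about 4.2% in these data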;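 further: 0% = DAX1-transfected cells with DMSO and 100% = empty-vector control cells with DMSO; inhibition shows as a rise in luminescence from relieved DAX1 repression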
# Target sequence (P51843 207-470 limits assumed): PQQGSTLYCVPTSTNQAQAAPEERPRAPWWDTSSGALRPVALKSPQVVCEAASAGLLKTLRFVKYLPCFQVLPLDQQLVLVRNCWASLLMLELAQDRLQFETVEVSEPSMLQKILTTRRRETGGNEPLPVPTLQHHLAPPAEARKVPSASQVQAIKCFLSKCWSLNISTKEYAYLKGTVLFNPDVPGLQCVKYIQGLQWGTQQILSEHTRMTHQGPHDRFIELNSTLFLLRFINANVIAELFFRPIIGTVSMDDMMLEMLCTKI
# hcDAF12 agonist: activates DAF-12 receptor from parasite H. contortus; HEK293 hcDAF-12 lit1-tk-luc reporter, luminescence; 0% DMSO, 100% Δ7-dafachronic acid; activation, % at 6.8 µM; hit rate 1.4% among 370,000; AID 652067;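 active means activation above the mean of all tested compounds plus 3 SD, cut at about 5.5% in these data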;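 further: 100% = response to 3 µM Δ7-dafachronic acid high control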
# DAX1 inh confirm: NR0B1 (human) inhibition, confirmation | HEK293T StAR-promoter luciferase reporter, SF-1/DAX-1 repression | hit rate 87% among 2,400 | shares compounds with DAX1 inh-1 | AID 652134 | inhibition, % at 6.8 µM;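 active means inhibition above the average of every tested compound plus 3 SD, cut at about 3.8% in these data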;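 further: 0% = DAX-1 cells with DMSO and 100% = no DAX-1 control cells with DMSO; active compounds raise luminescence by relieving repression of the StAR reporter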
# Target sequence (P51843 whole entry, looked up): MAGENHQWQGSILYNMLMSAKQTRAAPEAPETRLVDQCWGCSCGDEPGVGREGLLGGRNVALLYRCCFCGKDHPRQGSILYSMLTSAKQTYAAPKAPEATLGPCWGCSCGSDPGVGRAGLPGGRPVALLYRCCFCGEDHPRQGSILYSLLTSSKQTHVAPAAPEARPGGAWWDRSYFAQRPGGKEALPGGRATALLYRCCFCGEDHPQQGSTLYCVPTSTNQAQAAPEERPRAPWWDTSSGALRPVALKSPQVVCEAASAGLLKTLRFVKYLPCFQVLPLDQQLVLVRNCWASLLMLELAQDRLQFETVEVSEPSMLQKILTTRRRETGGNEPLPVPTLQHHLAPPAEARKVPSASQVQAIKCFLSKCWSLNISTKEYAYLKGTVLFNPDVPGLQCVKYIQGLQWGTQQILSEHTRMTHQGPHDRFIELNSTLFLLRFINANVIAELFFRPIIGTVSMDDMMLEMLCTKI
# SF1 AF2mut Luc: counter-screen for DAX1 inhibitors: nonselective inhibitors with SF-1 AF2 mutant; shares compounds with DAX1 inh-1; HEK293 StAR-luciferase, luminescence; inhibition, % at 6.8 µM; hit rate 78% among 2,400; AID 652136;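 active means inhibition above the mean of all tested compounds plus 3 SD, cut at about 3% in these data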;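 further: 0% = DAX-1 transfected cells with DMSO and 100% = cells without DAX-1 with DMSO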
# Numbers without * were called inactive; . = not tested or not shown.
SMILES,DAX1 inh-1,ssDAF-12 act,hgDAF12 agonist,DAX1 inh-2,hcDAF12 agonist,DAX1 inh confirm,SF1 AF2mut Luc
CC(NC(=O)CCC(=O)NC(C)c1ccccc1)c1ccccc1 (stereo not drawn),0.9,-1.8,0.1,0.8,-1.7,.,.
CC(=O)N1CCN(C(=O)c2ccc(-c3ccccc3Cl)o2)CC1,3.0,-0.6,5.5,0.8,3.1,.,.
CCOC1=C2CN(S(=O)(=O)c3ccc(C)cc3)[C@@H](c3cccs3)C[C@H]2[C@H]2C(=O)N(c3ccccc3)C(=O)[C@H]2C1,4.5*,-1.4,0.6,.,-0.7,-3.0,-0.8
O=C(O)CC1(c2ccccc2)C(=O)c2ccccc2C1=O,-0.2,-0.9,-1.1,-0.3,-1.1,.,.
COc1ccc(NC(=O)c2noc3c2CCC3)cc1,4.9*,0.5,13.1*,0.6,5.0,13.3*,6.0*
Nn1c(SCc2ccc([N+](=O)[O-])cc2)nnc1-c1cc(-c2ccccc2)n[nH]1,-0.7,-1.4,-2.3,.,-4.8,.,.
O=C(Nc1ccc(F)cc1)Nc1ccc2c(c1)CCC2,5.2*,0.1,6.9,1.9,-0.4,4.2*,3.1*
COc1ccc(C2CC3CN(C4CCCCC4)C(=O)C3N2C)cc1 (stereo not drawn),-1.2,-1.1,0.8,.,-2.7,.,.
CCc1ccc(NC(=O)c2cc(-c3cccs3)on2)cc1,0.7,-0.1,8.3,1.6,-1.1,.,.
Cc1ccccc1CN1CCCCC(NC(=O)c2cc(-c3ccccc3)no2)C1=O (stereo not drawn),-2.5,-1.3,-0.7,.,-1.4,.,.
Cc1ccc(S(=O)(=O)N(C)C)cc1NC(=O)COC(=O)/C=C/c1ccc2ccccc2n1,5.0*,-0.1,3.2,0.3,1.4,1.4,0.5
C=CCn1c(C)cc(C(=O)CSc2nc3ccccc3c(=O)[nH]2)c1C,1.1,-0.9,4.3,-1.1,-1.0,.,.
O=C(Nc1ccc2c(c1)CCC2)Nc1ccc(F)cc1F,5.5*,-0.3,11.0*,1.6,1.8,9.9*,6.9*
Cc1c(NC(=O)C2CCCN(S(=O)(=O)c3c(C(C)C)cc(C(C)C)cc3C(C)C)C2)c(=O)n(-c2ccccc2)n1C (stereo not drawn),-0.9,-1.2,0.1,.,-1.4,.,.
O=c1[nH]c(=O)n([C@H]2C[C@H](O)[C@@H](CO)O2)cc1I,5.6*,0.1,10.0,0.2,1.3,14.2*,6.1*
COCC(=O)N(C)[C@H]1C[C@H]2c3[nH]c4c(-c5ccc6c(c5)OCO6)cccc4c3CCN2C(=O)[C@H]1[C@H](C)O,-1.5,-1.7,0.2,.,-2.5,.,.
COc1ccc(NC(=O)NC2CCCCCCC2)cc1,11.5*,0.9*,12.9*,2.3,5.8*,10.2*,5.8*
CC(C)CN1CCC(CN2C(=S)NC[C@@H]2Cc2ccccc2)CC1,2.8,-1.3,0.4,.,-2.0,.,.
Cc1nn2cc(-c3ccc(Cl)cc3)cnc2c1Cl,1.6,-0.6,6.0,1.6,0.8,.,.
Cc1cccc(-c2cc3nc4c(c(NCc5ccco5)n3n2)CCCC4)c1,5.0*,-0.1,11.7*,1.6,0.2,5.4*,3.1*
c1ccc(C2Nc3ccccc3-c3nc4ccccc4n32)nc1 (stereo not drawn),1.0,-0.3,9.9,0.8,0.3,.,.
O=C(N[C@H](Cc1ccccc1)C(=O)O)[C@H]1O[C@@H](n2ccc(=O)[nH]c2=O)[C@H](O)[C@@H]1O,-1.5,-1.0,0.5,.,-0.3,.,.
C/C(=N/NC(=O)c1ccncc1)c1ccc(NC(=O)c2ccccc2)cc1,-0.3,-0.8,1.1,-1.0,-1.5,.,.
CN(C)[C@H]1CCN(c2ccc3c(c2)O[C@H]2CCN(C2)S3(=O)=O)C1,0.1,-1.4,0.2,.,-0.2,.,.
NS(=O)(=O)c1cc(C(=O)OCC(=O)Nc2ccc(Cl)cc2[N+](=O)[O-])ccc1Cl,-0.1,-0.6,1.9,1.7,3.0,.,.
SMILES,DAX1 inh-1,ssDAF-12 act,hgDAF12 agonist,DAX1 inh-2,hcDAF12 agonist,DAX1 inh confirm,SF1 AF2mut Luc
Cc1ccsc1C(=O)NNC(=O)C1C2C=CC(C2)C1C(=O)O (stereo not drawn),5.2*,1.1*,17.1*,2.7,9.5*,3.8*,2.3
CCOC(=O)[C@@]12CCCC3=C1N(CCC3)C(=O)[C@H]2CC(=O)NCC1CCCCC1,-0.6,-0.9,-1.4,.,-2.1,.,.
Cc1ccccc1NC(=O)Cn1nnc(-c2ccncc2)n1,-0.2,-0.1,1.9,.,-1.5,.,.
Cc1nn2c(=O)cc(COC(=O)c3c(F)cccc3Cl)nc2s1,8.6*,-0.1,8.2,2.2,1.0,6.4*,6.2*
O=C1CC(Sc2nnc(-c3ccccc3O)o2)C(=O)N1c1ccccc1 (stereo not drawn),-0.2,-1.5,-2.8,1.6,-1.7,.,.
CC(=O)Nc1ccc(C(C)=NNC(=O)C2CCCC2)cc1,4.6*,-0.2,2.9,.,1.3,-2.3,-1.4
CCc1ccc(C(=O)NNC(=O)Cn2c(=O)cnc3ccccc32)cc1,5.4*,-0.5,2.2,-1.2,-1.0,1.6,-0.9
Cc1ccc(-c2cc(C(=O)N3CCCC3)no2)cc1,4.9*,-0.6,6.1,-2.9,4.3,8.6*,0.5
CC(=O)Nc1nnc(COc2ccc(Cl)cc2)s1,5.5*,0.6,12.8*,1.6,2.6,6.2*,3.0*
c1ccc(-n2ncc3c(NC4CCCCCC4)ncnc32)cc1,5.7*,-0.6,10.8*,5.9*,-0.1,10.2*,5.7*
CCC(C)c1ccc(NC(=O)Nc2cccnc2)cc1 (stereo not drawn),6.4*,0.8,9.1,1.6,0.3,4.7*,3.6*
Oc1ccc(C=NN=Cc2ccco2)c(O)c1,4.6*,-0.3,9.4,5.5*,1.3,7.2*,4.8*
CN(CC(=O)Nc1cccc(F)c1)C(=O)CCNC(=O)c1ccco1,-1.1,-1.9,-2.1,0.7,-0.7,.,.
COc1c(-c2ccc(O)c(O)c2)oc2cc(O)cc(O)c2c1=O,0.8,-0.7,-1.8,2.8,-1.6,.,.
Nc1cccc2cc(-c3ccccc3)oc12,5.3*,0.1,7.0,1.5,1.7,6.5*,5.6*
CCCN(CC1CC1)c1nc(C)nc2c1nnn2Cc1ccccc1,-0.7,-1.8,0.9,.,-1.3,.,.
O=C(COc1ccc(F)cc1)Nc1nccs1,7.5*,0.8,11.6*,1.6,5.5,10.8*,6.3*
CCN(CC)C(=O)C1CCCN(C(=O)c2ccc3nc(-c4cccc(OC)c4)oc3c2)C1 (stereo not drawn),0.7,-0.8,2.5,-1.4,0.8,.,.
Cc1ccc(NC(=O)Nc2ccc3c(c2)CCC3)cc1,5.5*,-1.0,7.1,1.4,1.6,5.3*,4.6*
CCC(=O)NCc1csc(-c2cccs2)n1,0.6,-0.4,0.8,-1.1,1.4,.,.
